Laboratory results: PubChem BioAssay (Tox21)
The source made the active and inactive calls. Entries that show only a call come without a potency. Calls follow the shape of the dose curve; as a rule, active = well fitted curve in the direction sought with a large enough effect in the repeat runs; inconclusive = weak or mixed curves; inactive = flat fitted curve, though single readings scatter.

Experiment: qHTS assay to test for compound auto fluorescence at 460 nm (blue) in HepG2 cells (AID 720687)
Details: autofluorescence 405/460 nm, 1 h; series mostly up to 91.3 µM
From the text: U.S. Tox21 Program National Center for Advancing Translational Sciences [NCATS] NIH Chemical Genomics Center [NCGC] U.S. Environmental Protection Agency [EPA] National Institutes of Environmental Health Sciences [NIEHS] National Toxicology Program [NTP] U.S. Food and Drug Administration [FDA] Tox21 Assay Overview: Compound auto fluorescence often interferes with screening of the compound library against various biological targets and signaling pathways. Some of these compounds may have fluorophoric properties. Such properties may interfere with the assay outputs resulting in false positives and/or negatives. To decrease such complications and ensure the compound activities are relevant in terms of biological response, the Tox21 10K compound library was screened for auto fluorescence. From the fluorophores used as reporter signals in our screening assays, the auto fluorescence equivalencies of compounds against three fluorophores have been evaluated: Triamterene, Fluorescein and Rose Bengal sodium for blue, green and red fluorescence, respectively. The fluorescence intensities were measured using Excitation/Emission wavelengths at 405/460nm, 485/535nm and 540/590nm for blue, green and red labels, respectively. This assay includes the blue fluorescence data.
Tox21 Assay Protocol Summary: 2,000 HepG2 cells in 5 uL of culture medium (MEM containing 10% FBS) per well were dispensed into black wall/clear bottom 1536-well plates using a Multidrop Combi Dispenser (ThermoFisher Scientific, Waltham, MA). The assay plates were incubated overnight at 37 C to allow cell attachment to the well bottom, followed by the transfer of 23 nL compound or DMSO vehicle by a pintool work station (Kalypsys , San Diego, CA). After the assay plates were incubated for 1 hr at 37 C and 5% CO2, fluorescence intensities in the assay plates were measured by an Envision (PerkinElmer, Shelton, CT) plate reader using three labels for measuring blue, green and red fluorescence at […] 460, 535 and 590 nm respectively.
Potency is read from the fitted curve at half-maximal effect; tags tell the direction and shape of the fitted curve or compound fluorescence and quenching.

SMILES | Potency
Cc1ccc(/C(=C\CN2CCCC2)c2ccccn2)cc1 | inactive
CCCCCCCCCCC(CO)CCCCCCCC (stereo not given) | inactive
C[N+](C)(C)CCO | inactive
FC(F)(F)C(Cl)Br (stereo not given) | inactive
Nc1ccc(N)c(Cl)c1 | inactive
CN(C)C | inactive
Clc1ccc(Sc2cc(Cl)c(Cl)cc2Cl)cc1 | inactive
Brc1nc2ccccc2s1 | inactive
C=C[C@H]1CN2CC[C@H]1C[C@H]2[C@H](O)c1ccnc2ccc(OC)cc12 | inactive
CC(C)(C)c1cccc(C(C)(C)C)c1O | inactive
Nc1ccc(O)c(N)c1 | inactive
c1ccc2ncccc2c1 | inactive
O=C1OC2(c3ccccc31)c1cc(I)c(O)c(I)c1Oc1c2cc(I)c(O)c1I | inactive
Nc1cc([N+](=O)[O-])ccc1C(=O)O | inactive
CC(=O)O[C@]1(C(C)=O)CC[C@H]2[C@@H]3C=C(Cl)C4=CC(=O)CC[C@]4(C)[C@H]3CC[C@@]21C | inactive
[Na+] | inactive
CC(=O)Nc1ccc2c(c1)Cc1cc(NC(C)=O)ccc1-2 | inactive
C=CCCCCCCCCCC | inactive
CN1CCOCC1 | inactive
CC(=O)Oc1c(C)c(C)c2c(c1C)CC[C@@](C)(CCC[C@H](C)CCC[C@H](C)CCCC(C)C)O2 | inactive

SMILES | Potency
CCCCCCC(C)O (stereo not given) | inactive
c1ccc2cc3ccccc3cc2c1 | inactive
O=C(O)CCCCCCCCCCCC(=O)O | inactive
Nc1cc(Cl)c(N)c(Cl)c1 | inactive
Cc1ccc2c(c1)C(=O)OC2=O | inactive
CN(Cc1cnc2nc(N)nc(N)c2n1)c1ccc(C(=O)N[C@@H](CCC(=O)O)C(=O)O)cc1 | 35.5 µM [fluorescent] (active)
CCC(Cc1c(I)cc(I)c(N)c1I)C(=O)O (stereo not given) | inactive
C=C[C@@]1(C)CC(=O)[C@]2(O)[C@@]3(C)[C@@H](O)CCC(C)(C)[C@@H]3[C@H](O)[C@H](OC(C)=O)[C@@]2(C)O1 | inactive
CC(C)[C@@H]1CC[C@@H](C)CC1=O | inactive
C/C=C/C(=O)N(CC)c1ccccc1C | inactive
CC(=O)O[C@]1(C(C)=O)CC[C@H]2[C@@H]3C=C(C)C4=CC(=O)CC[C@]4(C)[C@H]3CC[C@@]21C | inactive
CC(C)(Oc1ccc(Cl)cc1)C(=O)O | inactive
O=C(O)COCCN1CCN(C(c2ccccc2)c2ccc(Cl)cc2)CC1 (stereo not given) | inactive
Cc1ccc(S(=O)(=O)O)cc1C | inactive
OC[C@@H](O)[C@@H](O[C@@H]1O[C@H](CO)[C@H](O)[C@H](O)[C@H]1O)[C@H](O)[C@@H](O)CO | inactive
COC(=O)C(C)Oc1ccc(Oc2ncc(C(F)(F)F)cc2Cl)cc1 (stereo not given) | inactive
c1ccc2c(c1)ccc1ncccc12 | inactive
COc1cc([C@H]2Oc3cc([C@H]4Oc5cc(O)cc(O)c5C(=O)[C@@H]4O)ccc3O[C@@H]2CO)ccc1O | inactive
CCCN1C=CN(C)C1 | inactive
C=CCNCC=C | inactive
